Laboratory results from PubChem BioAssay (Tox21).
Inconclusive results are not listed. Activity calls are given as the source filed them. Unless noted, calls follow the shape of the full dose curve.

How the values were obtained:
[1] = Nuclear factor erythroid 2-related factor 2/antioxidant responsive element (Nrf2/ARE) small molecule agonists: qHTS cell viability counter screen in human keratinocytes (AID 1919968; active = well fitted curve in the direction sought with a large enough effect in the repeat runs; an effect the other way counts as inactive or inconclusive; also: nearly all actives have a fitted effect of over 55% in size; also: potency is read from the fitted curve at half-maximal effect)
How it was run: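 In human HaCaT keratinocytes stably expressing an ARE-driven luciferase, compound exposure lasted 23 h at 37 C under 5% CO2. Viable cells are quantified with a protease-based fluorogenic reagent (CellTiter-Fluor) read 1 h after addition.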

[2] = biological target: KiSS-1 receptor (Homo sapiens) (UniProt Q969F8); experiment: Human kisspeptin (KISS1R) small molecule agonists, calcium flux assay in KISS1R-HEK293 cells (AID 1920064; active = well fitted curve in the direction sought with a large enough effect in the repeat runs; an effect the other way counts as inactive or inconclusive)
How it was run: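 Concentration-response testing used 15 concentrations in triplicate on human KISS1R-expressing HEK293 cells. Calcium-dependent fluorescence (Ex/Em 480/540) was followed kinetically for 3 min after compound transfer.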

[3] = G protein-coupled receptor (GPCR) small molecule agonists, calcium flux assay: HEK293 wild type cell line counter screen (AID 1920065)
How it was run: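 Fluorescence intensity signals activation. After overnight (18 h) culture and a 1 h calcium dye load at 37 C, compounds are added by pin tool and the plate read at 480/540 nm for 3 min in 1 s steps.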

[4] = p53 small molecule agonists, cell-based qHTS assay with rat liver microsomes (AID 1963578)
How it was run: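 With rat liver microsomes and NADPH present (0.5 mg/mL final each), p53RE-bla cells are treated with compound for 16 h at 37 C. LiveBLAzer detection mixture is then applied for 2 h at room temperature in the dark.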

[5] = p53 small molecule agonists, cell-based qHTS assay with rat liver microsomes: qHTS cell viability counter screen (AID 1963580); also: nearly all actives have a fitted effect of over 45% in size
How it was run: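 After the beta-lactamase ratio was read, CellTiter-Glo was added to the same wells and luminescence measured at 30 min; cells had been treated 16 h at 37 C with compounds, rat liver microsomes and NADPH (0.5 mg/mL final each).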

[6] = biological target: 5-hydroxytryptamine receptor 2A (Homo sapiens) (UniProt P28223); experiment: 5-hydroxytryptamine receptor 2A (HTR2A) small molecule antagonists, cell-based qHTS assay (AID 1963586); also: nearly all actives have a fitted effect of over 45% in size; also: potency is read from the fitted curve at half-maximal effect
How it was run: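 CHO cells stably expressing human HTR2A were plated for 18 h at 37 C, then loaded with calcium dye for 1 h. Compounds were preincubated 5 min at room temperature before DOI (4 nM solution) was added. Kinetic fluorescence was read for 3 min.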

[7] = biological target: 5-hydroxytryptamine receptor 2A (Homo sapiens) (UniProt P28223); experiment: 5-hydroxytryptamine receptor 2A (HTR2A) small molecule agonists, cell-based qHTS assay (AID 1963587); also: nearly all actives have a fitted effect of over 30% in size; also: potency is read from the fitted curve at half-maximal effect
How it was run: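 CHO cells stably expressing human HTR2A, plated 18 h, loaded with calcium dye 1 h at 37 C. Agonist mode: compounds added and intracellular calcium fluorescence recorded kinetically for 2 min at 1 sec intervals.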

[8] = biological target: Beta-2 adrenergic receptor (Homo sapiens) (UniProt P07550); experiment: Adrenergic beta2 receptor (ADRB2) small molecule antagonists, cell-based qHTS assay (AID 1963592); also: series mostly up to about 92 µM; nearly all actives have a fitted effect of over 50% in size
How it was run: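 Assay format: CHO-ADRB2 cells, 18-20hr seeding at 37C/5% CO2, then compound plus 1nM isoproterenol agonist mix for 0.5hr RT. Homogeneous time-resolved fluorescence cAMP detection after 1hr, expressed as 665/615 nm ratio.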

[9] = biological target: D(2) dopamine receptor (Homo sapiens) (UniProt P14416); experiment: Dopamine D2 receptor (DRD2) small molecule antagonists, cell-based qHTS assay (AID 1963595; active = well fitted inhibition curve with a large enough effect in the signal ratio in the repeat runs, with a control signal flat; the % refers to the signal ratio; also: potency is read from the fitted curve at half-maximal effect)
How it was run: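 HEK293 cells stably expressing DRD2, preincubated with 0.1 mM Ro20-1724 and compounds 10 min, were stimulated with 200 nM NKH477 plus 12 nM quinpirole for 30 min at room temperature; cAMP measured by HTRF (665/620 nm).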

[10] = p53 small molecule agonists, cell-based qHTS assay with human liver microsomes (AID 1963577);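 also: p53 response element beta-lactamase reporter cells with liver microsomes plus NADPH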
How it was run: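 16 h, 37 C exposure of p53RE-bla cells to compounds with human liver microsomes and NADPH (0.5 mg/mL final each); detection via LiveBLAzer mixture, 2 h dark at room temperature.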

[11] = p53 small molecule agonists, cell-based qHTS assay with human liver microsomes: qHTS cell viability counter screen (AID 1963579); also: nearly all actives have a fitted effect of over 45% in size
How it was run: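 In this multiplexed counter screen, the reporter plates were subsequently treated with CellTiter-Glo so that cell viability, reflected by luminescence, could be recorded for p53RE-bla cells dosed 16 h with compounds under microsomal activation (HLM and NADPH).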

[12] = p53 small molecule agonists, cell-based qHTS assay: qHTS cell viability counter screen (AID 1963581); also: nearly all actives have a fitted effect of over 45% in size
How it was run: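 Luminescence from CellTiter-Glo, reflecting ATP content, serves as the cytotoxicity measure; it is taken after the 2 h reporter substrate step in HCT-116 p53RE-bla cells dosed for 16 h at 37 C.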

[13] = p53 small molecule agonists, cell-based qHTS assay (AID 1963582; active = well fitted activation curve with a large enough effect in the signal ratio in the repeat runs, not every such curve was filed as active; the % refers to the signal ratio)
How it was run: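 After plating, p53RE-bla cells sat 5 h in the incubator; compounds or DMSO vehicle were pinned in; a 16 h incubation at 37 C followed; FRET substrate was added and, 2 h later at RT, fluorescence was measured.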

[14] = biological target: Muscarinic acetylcholine receptor M1 (Homo sapiens) (UniProt P11229); experiment: Cholinergic receptor muscarinic 1 (CHRM1) small molecule antagonists, cell-based qHTS assay (AID 1963588); also: nearly all actives have a fitted effect of over 40% in size
How it was run: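 Compounds were tested at 15 concentrations in three independent runs. Dye-loaded CHRM1-CHO cells were exposed 5 min at room temperature before stimulation by acetylcholine added at 50nM. Intracellular calcium was read kinetically on FDSS for 3 min.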

[15] = biological target: Muscarinic acetylcholine receptor M1 (Homo sapiens) (UniProt P11229); experiment: Cholinergic receptor muscarinic 1 (CHRM1) small molecule agonists, cell-based qHTS assay (AID 1963589); also: nearly all actives have a fitted effect of over 35% in size
How it was run: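 Fluorescent calcium dye reports M1 activation in stably transfected CHO cells. Compounds, 15 concentrations, added after 1 h dye loading at 37 C; kinetic reading at 1 sec intervals.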

[16] = biological target: D(2) dopamine receptor (Homo sapiens) (UniProt P14416); experiment: Dopamine D2 receptor (DRD2) small molecule agonists, cell-based qHTS assay (AID 1963594); also: nearly all actives have a fitted effect of over 35% in size
How it was run: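 HEK293 cells stably expressing human DRD2, pre-treated with PDE inhibitor Ro20-1724 (0.1 mM final) and compound 10 min at room temperature, then stimulated with NKH477 (200nM […]) for 30 min. cAMP read by HTRF (665/620 nm).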

[17] = cAMP Responsive Elements (CRE) small molecule agonists, cell-based qHTS assay (AID 1963590)
How it was run: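 Compound exposure lasted 3 h at 37 C/5% CO2 in CRE-bla HEK 293T cells grown in assay medium with 10% dialyzed FBS and 25 mM HEPES. Reporter signal came from LiveBLAzer B/G FRET substrate, 2 h, room temperature.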

[18] = cAMP Responsive Elements (CRE) small molecule antagonists, cell-based qHTS assay (AID 1963591; active = well fitted inhibition curve with a large enough effect in the signal ratio in the repeat runs, not every such curve was filed as active; the % refers to the signal ratio)
How it was run: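 Stimulation used NKH477 at a final 0.25 uM for 3 h in compound-treated CRE-bla HEK293T cells, seeded 18 h beforehand. Reporter activity was measured with LiveBLAzer B/G FRET substrate after 2 h at room temperature.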

[19] = biological target: Beta-2 adrenergic receptor (Homo sapiens) (UniProt P07550); experiment: Adrenergic beta2 receptor (ADRB2) small molecule agonists, cell-based qHTS assay (AID 1963593);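 also: CHO cells stably overexpressing human ADRB2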
How it was run: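 CHO cells stably over-expressing ADRB2 were plated overnight at 37C, then dosed with compounds plus a stimulation mix containing 100uM IBMX and 25uM Ro-20-1724 for 0.5hr at room temperature. cAMP was measured by HTRF competition, 1hr.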

Measured: Potency

Sequence of Beta-2 adrenergic receptor (Homo sapiens) (P07550 whole entry, looked up): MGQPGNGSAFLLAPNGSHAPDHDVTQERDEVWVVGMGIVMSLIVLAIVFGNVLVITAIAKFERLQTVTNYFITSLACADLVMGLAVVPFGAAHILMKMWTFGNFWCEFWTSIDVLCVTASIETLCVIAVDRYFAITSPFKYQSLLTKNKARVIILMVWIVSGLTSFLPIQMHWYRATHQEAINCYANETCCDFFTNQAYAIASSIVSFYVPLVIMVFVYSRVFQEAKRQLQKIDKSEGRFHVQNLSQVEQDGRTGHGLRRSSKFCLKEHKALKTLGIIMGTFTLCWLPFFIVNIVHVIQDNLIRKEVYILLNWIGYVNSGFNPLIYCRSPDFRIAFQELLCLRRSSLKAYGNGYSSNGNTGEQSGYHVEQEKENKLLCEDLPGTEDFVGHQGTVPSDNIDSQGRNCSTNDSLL
Sequence of D(2) dopamine receptor (Homo sapiens) (P14416 whole entry, looked up): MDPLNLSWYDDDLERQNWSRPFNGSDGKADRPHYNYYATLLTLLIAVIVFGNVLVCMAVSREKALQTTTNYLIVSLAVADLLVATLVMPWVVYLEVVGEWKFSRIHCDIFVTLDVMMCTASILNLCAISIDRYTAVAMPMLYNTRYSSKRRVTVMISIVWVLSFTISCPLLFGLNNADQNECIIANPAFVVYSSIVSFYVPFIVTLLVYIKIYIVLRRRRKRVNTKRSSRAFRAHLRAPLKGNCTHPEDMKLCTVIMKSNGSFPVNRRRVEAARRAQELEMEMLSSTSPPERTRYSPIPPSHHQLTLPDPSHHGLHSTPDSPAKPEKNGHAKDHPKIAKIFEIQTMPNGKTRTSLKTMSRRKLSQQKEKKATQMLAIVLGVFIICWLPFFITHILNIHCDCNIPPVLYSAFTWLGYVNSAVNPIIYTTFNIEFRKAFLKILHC
Sequence of Muscarinic acetylcholine receptor M1 (Homo sapiens) (P11229 whole entry, looked up): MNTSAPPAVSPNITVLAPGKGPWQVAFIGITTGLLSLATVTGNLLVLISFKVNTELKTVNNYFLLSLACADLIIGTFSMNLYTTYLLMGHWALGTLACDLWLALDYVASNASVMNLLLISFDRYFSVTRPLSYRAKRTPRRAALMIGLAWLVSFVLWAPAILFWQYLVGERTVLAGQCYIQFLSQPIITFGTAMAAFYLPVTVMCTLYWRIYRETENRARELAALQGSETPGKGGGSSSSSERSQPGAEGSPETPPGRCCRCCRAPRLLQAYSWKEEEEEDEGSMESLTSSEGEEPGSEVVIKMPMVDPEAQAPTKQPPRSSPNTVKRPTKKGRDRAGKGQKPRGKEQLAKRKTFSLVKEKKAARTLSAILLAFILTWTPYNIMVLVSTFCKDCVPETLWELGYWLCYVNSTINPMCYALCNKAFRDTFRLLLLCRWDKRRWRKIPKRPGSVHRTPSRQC
Sequence of KiSS-1 receptor (Homo sapiens) (Q969F8 whole entry, looked up): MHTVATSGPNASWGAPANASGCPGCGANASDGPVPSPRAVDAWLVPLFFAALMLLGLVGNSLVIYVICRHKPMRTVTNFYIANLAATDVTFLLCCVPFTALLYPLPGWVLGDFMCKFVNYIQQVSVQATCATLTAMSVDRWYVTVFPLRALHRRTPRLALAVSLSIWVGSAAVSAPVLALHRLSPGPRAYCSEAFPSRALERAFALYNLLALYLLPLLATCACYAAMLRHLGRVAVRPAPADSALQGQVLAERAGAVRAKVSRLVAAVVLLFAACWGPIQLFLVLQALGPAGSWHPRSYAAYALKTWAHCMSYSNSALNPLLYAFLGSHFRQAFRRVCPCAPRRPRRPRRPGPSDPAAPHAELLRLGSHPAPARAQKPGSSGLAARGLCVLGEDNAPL
Sequence of 5-hydroxytryptamine receptor 2A (Homo sapiens) (P28223 whole entry, looked up): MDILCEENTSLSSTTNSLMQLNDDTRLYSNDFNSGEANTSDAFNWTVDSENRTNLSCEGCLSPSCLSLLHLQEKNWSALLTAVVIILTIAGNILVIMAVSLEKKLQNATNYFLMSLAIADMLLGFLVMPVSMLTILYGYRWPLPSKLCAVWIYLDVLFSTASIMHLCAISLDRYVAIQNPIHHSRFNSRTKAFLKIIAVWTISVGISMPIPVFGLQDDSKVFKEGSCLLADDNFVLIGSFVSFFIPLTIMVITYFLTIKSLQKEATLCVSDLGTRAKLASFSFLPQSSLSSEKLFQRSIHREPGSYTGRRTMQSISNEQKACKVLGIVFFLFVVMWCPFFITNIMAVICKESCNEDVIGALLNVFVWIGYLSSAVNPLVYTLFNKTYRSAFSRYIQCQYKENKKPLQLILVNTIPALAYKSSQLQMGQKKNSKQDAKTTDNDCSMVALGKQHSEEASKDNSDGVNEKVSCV

CCCCC[C@H](O)/C=C/[C@H]1[C@H](O)CC(=O)[C@@H]1C/C=C\CCCC(=O)O
active: [9] 0.0075 µM
inactive: [1] | [2] | [3] | [4] | [5] | [6] | [7] | [8]

CC(NCCC(c1ccccc1)c1ccccc1)c1ccccc1 (centres undefined)
active: [1] 26.6 µM | [7] 23.9 µM
inactive: [2] | [3] | [10] | [4] | [11] | [5] | [12] | [13] | [6] | [14] | [15] | [16]

Oc1ccc2c(c1)Cc1ccccc1-2
inactive: [1] | [2] | [3] | [11] | [5] | [12] | [6] | [7] | [14] | [15] | [17] | [18] | [8] | [16] | [9]

C[Si](Cl)(c1ccccc1)c1ccccc1
inactive: [1] | [2] | [3] | [10] | [11] | [5] | [12] | [13] | [6] | [14] | [15] | [17] | [18] | [8] | [16] | [9]

O=S(=O)(O)c1cc(Cl)c(Cl)cc1Cl
inactive: [1] | [2] | [3] | [10] | [4] | [11] | [12] | [6] | [14] | [15] | [17] | [18] | [8] | [16]

O=C(O)c1ccc(-n2nc(-c3ccccc3O)nc2-c2ccccc2O)cc1
inactive: [1] | [2] | [3] | [4] | [11] | [5] | [12] | [13] | [6] | [7] | [14] | [15] | [8] | [9]

C[C@H](CCC(=O)O)[C@H]1CC[C@H]2[C@@H]3[C@H](O)C[C@@H]4C[C@H](O)CC[C@]4(C)[C@H]3CC[C@]12C
inactive: [1] | [2] | [3] | [10] | [4] | [11] | [5] | [12] | [13] | [14] | [8] | [16] | [9]

O=C1NC(=O)C2CC=CCC12 (centres undefined)
inactive: [1] | [2] | [3] | [4] | [5] | [12] | [13] | [6] | [7] | [14] | [15] | [17] | [18] | [8] | [16] | [9]

Nc1ccc(C(=O)Nc2ccccc2N)cc1
inactive: [1] | [2] | [3] | [10] | [4] | [11] | [5] | [13] | [6] | [7] | [14] | [15] | [17] | [8] | [9]

CCC(=O)/C=C/c1ccc(OC)cc1
inactive: [1] | [2] | [3] | [4] | [11] | [12] | [13] | [6] | [7] | [14] | [15] | [19] | [16] | [9]

Brc1ccccc1-c1ccccc1
active: [6] 17.8 µM
inactive: [1] | [2] | [3] | [4] | [11] | [5] | [13] | [14] | [15] | [17] | [18] | [8] | [9]

O=C1Nc2ccc([N+](=O)[O-])cc2C1=O
inactive: [1] | [2] | [3] | [10] | [4] | [11] | [5] | [12] | [13] | [6] | [7] | [14] | [15] | [18] | [16]

CC(C)CCOC(=O)/C=C/c1ccccc1
inactive: [1] | [2] | [3] | [10] | [5] | [12] | [13] | [6] | [7] | [14] | [15] | [17] | [8] | [16] | [9]
